A selection: hits, their analogues and other compounds. The true share with any hit is near 3.5%.
MITF inh = MITF inhibitors, primary screen, biochemical, AlphaScreen, human; Microphthalmia-associated transcription factor (Homo sapiens), O75030; AlphaScreen MITF homodimerization, bead proximity signal; 650,000 compounds, 0.91% hits; inhibition, % at 2.6 µM; in the data active = inhibition above about 50%;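 also: 0% = vehicle wells with protein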
GPR151 ag = activators of human GPR151, primary screen, cell-based, PathHunter beta-arrestin, luminescence; AID 1508602, 2020; activation, % at 11.2 µM; G-protein coupled receptor 151 (Homo sapiens), Q8TDV0; 650,000 compounds, 1% hits; PathHunter beta-arrestin GPR151 cells; in the data active = activation above about 4.9%;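 also: 0% = median of compound wells and 100% = cells with positive control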
Target sequence (Q8TDV0 whole entry, looked up): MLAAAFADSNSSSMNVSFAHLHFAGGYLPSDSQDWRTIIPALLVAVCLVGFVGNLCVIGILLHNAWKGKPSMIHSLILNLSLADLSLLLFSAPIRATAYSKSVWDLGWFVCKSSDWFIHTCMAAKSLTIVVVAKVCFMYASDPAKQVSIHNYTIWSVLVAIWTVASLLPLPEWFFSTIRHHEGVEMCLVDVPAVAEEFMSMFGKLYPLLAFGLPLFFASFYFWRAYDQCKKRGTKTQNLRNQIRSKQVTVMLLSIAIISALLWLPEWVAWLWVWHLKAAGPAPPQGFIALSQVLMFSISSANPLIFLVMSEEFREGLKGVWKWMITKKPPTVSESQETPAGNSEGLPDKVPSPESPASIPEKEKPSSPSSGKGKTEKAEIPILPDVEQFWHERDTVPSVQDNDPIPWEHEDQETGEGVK
FBW7 act = FBW7 E3 ligase activators, primary screen, biochemical, AlphaScreen, human | F-box/WD repeat-containing protein 7 (Homo sapiens), Q969H0 | AlphaScreen FBW7–phospho-cyclin E peptide binding, activator screen | normalized activity (activation), % at 26.1 µM | 650,000 compounds, 0.13% hits; in the data active = normalized activity above about 1.9%;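 also: purified mutant Fbw7 with reduced substrate affinity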
TEAD-YAP block = TEAD-YAP interaction inhibition, primary screen, TEAD-YAP interaction inhibitor project, luminescence, HEK-TIYL cells | TEAD-Gal4/YAP UAS-luciferase luminescence | inhibition, % at 9.12 µM | 640,000 compounds, 1.4% hits | AID 1259422, 2018; in the data active = inhibition above about 32%;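 also: 0% = median of test compound wells and 100% = reference inhibitor wells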
MITF confirm = MITF inhibitors, retest of hits, confirmation, biochemical, AlphaScreen, triplicate. shares compounds with MITF inh. AlphaScreen MITF homodimerization, biotin/His-MITF beads. inhibition, % at 2.6 µM. 4,700 compounds, 16% hits. AID 1259372, 2018;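 active = inhibition above a cutoff derived from the DMSO control wells, cut at about 28% in these data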;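 also: 0% = MITF dimer wells with DMSO only; inhibitors lower the bead chemiluminescence by keeping MITF from dimerizing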
AlphaScreen DR = AlphaScreen optical interference compounds, dose response, counter-screen, biochemical, HTS; shares compounds with MITF inh; AlphaScreen optical interference counterscreen, cell-free; IC50, µM; 480 compounds, 6% hits; call rule not given here
AS interf ctr = AlphaScreen optical interference compounds, counter-screen for MITF inhibitor project, biochemical, triplicate | 4,700 compounds, 7.6% hits | LysRS AlphaScreen counterscreen, signal interference | shares compounds with MITF inh | inhibition, % at 2.6 µM;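 active = inhibition above a cutoff derived from the DMSO control wells, cut at about 30% in these data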
* marks the source's active call; other numbers are inactive results.

How did COc1ccc(C(=O)NC(=S)N2CCN(Cc3ccccc3)CC2)cc1OC do in these assays?
MITF inh: 17.8; GPR151 ag: -0.7; FBW7 act: 0.0; TEAD-YAP block: -1.7

Results for COc1cc(C)c2c(c1C=O)Oc1c(c(C)c(O)c3c1C(O)OC3=O)OC2=O (centres undefined) ?
MITF inh: 74.0*; GPR151 ag: -2.3; FBW7 act: -0.2; TEAD-YAP block: -18.1; MITF confirm: 83.7*; AlphaScreen DR: >6.48; AS interf ctr: 1.7

What do the screens show for `COc1ccc(/C=N/NC(=O)c2cc(-c3ccc(C)o3)[nH]n2)cc1`?
MITF inh: 17.1; GPR151 ag: -0.6; FBW7 act: 0.2; TEAD-YAP block: 8.9

What do the screens show for `CCc1ccc(C(C)NC(=O)COc2ccc3ccccc3c2)cc1` (centres undefined)?
MITF inh: -2.4; GPR151 ag: 0.3; FBW7 act: -0.2; TEAD-YAP block: -4.1

What do the screens show for `CCC(C)NC(=O)CN(Cc1ccc(F)cc1)S(=O)(=O)c1ccc(Cl)cc1` (centres undefined)?
MITF inh: 69.7*; GPR151 ag: -0.4; FBW7 act: -0.3; TEAD-YAP block: 0.3; MITF confirm: -13.1; AS interf ctr: -5.8

How did Cc1nc(C#N)c(N/N=C/C=C/c2ccccc2)o1 do in these assays?
MITF inh: 9.9; GPR151 ag: -2.1; FBW7 act: -0.1; TEAD-YAP block: -65.5

What do the screens show for `O=C1c2cccnc2C(=O)N1c1ccccc1`?
MITF inh: 70.1*; GPR151 ag: -0.4; FBW7 act: 0.0; TEAD-YAP block: -9.5; MITF confirm: -15.5; AS interf ctr: 17.9

What do the screens show for `O=C(O)c1cc([N+](=O)[O-])ccc1C(=O)Nc1cccc(O)c1`?
MITF inh: 3.5; GPR151 ag: -1.0; FBW7 act: -0.1; TEAD-YAP block: 12.2

What do the screens show for `COc1cccc(CN2CCN(Cc3ccc(C)cc3)CC2)c1OC`?
MITF inh: 75.8*; GPR151 ag: 0.1; FBW7 act: -0.2; TEAD-YAP block: -3.6; MITF confirm: -1.2; AS interf ctr: -2.3

How did CCCC(CCC)c1nc2ccncc2[nH]1 do in these assays?
MITF inh: 51.9*; GPR151 ag: 3.7; FBW7 act: -0.1; TEAD-YAP block: -5.4; MITF confirm: -1.4; AS interf ctr: 6.7

How did O=C(c1ccc(F)cc1)N1CCN(Cc2ccccc2[N+](=O)[O-])CC1 do in these assays?
MITF inh: 55.1*; GPR151 ag: 2.5; FBW7 act: 0.1; TEAD-YAP block: 4.6; MITF confirm: -13.8; AS interf ctr: -5.4

Results for Cc1ccccc1CN1CCN(C(=O)c2cccc(Cl)c2)CC1 ?
MITF inh: 62.8*; GPR151 ag: 0.7; FBW7 act: 0.8; TEAD-YAP block: -6.4; MITF confirm: 7.4; AS interf ctr: 11.9

Results for c1nc(N2CCOCC2)c2sc3nc(N4CCCCC4)c4c(c3c2n1)CCCC4 ?
MITF inh: -1.5; GPR151 ag: 0.8; FBW7 act: -0.1; TEAD-YAP block: 0.8

Results for COc1ccccc1NC(=O)C(=O)N1CCN(Cc2ccccc2)CC1 ?
MITF inh: -2.3; GPR151 ag: 0.7; FBW7 act: 0.0; TEAD-YAP block: 4.5

Results for O=C(Cc1ccccc1)N1CCC(N2CCN(Cc3ccccc3)CC2)CC1 ?
MITF inh: 65.6*; GPR151 ag: 1.5; FBW7 act: 0.0; TEAD-YAP block: 6.1; MITF confirm: 2.3; AS interf ctr: 9.0

How did O=C(Nc1ccc(O)cc1)c1cccc(N2C(=O)c3cccc([N+](=O)[O-])c3C2=O)c1 do in these assays?
MITF inh: -7.6; GPR151 ag: -0.9; FBW7 act: -0.1; TEAD-YAP block: 15.2

What do the screens show for `O=C(NCc1cccnc1)c1cccc(-c2cccs2)c1`?
MITF inh: 54.9*; GPR151 ag: -1.8; FBW7 act: -0.2; TEAD-YAP block: 1.9; MITF confirm: 45.3*; AlphaScreen DR: >6.64; AS interf ctr: -2.3

How did CC(=O)Nc1ccc(C2C3=C(COC3=O)Nc3cc4c(cc32)OCO4)cc1 (centres undefined) do in these assays?
MITF inh: 10.8; GPR151 ag: -0.8; FBW7 act: -0.1; TEAD-YAP block: -11.2

How did COCCNC(=O)COC(=O)c1cc(-c2ccco2)nc2ccccc12 do in these assays?
MITF inh: 72.3*; GPR151 ag: 1.1; FBW7 act: -0.4; TEAD-YAP block: 2.0; MITF confirm: 69.1*; AlphaScreen DR: >6.59; AS interf ctr: -8.7

How did CCS(=O)(=O)N1CCN(Cc2cc(OC)c(OC)c(OC)c2)CC1 do in these assays?
MITF inh: 51.8*; GPR151 ag: 1.8; FBW7 act: 0.0; TEAD-YAP block: 4.3; MITF confirm: 7.0; AS interf ctr: 14.0

What do the screens show for `CC(C)n1cnc2c(NC3CC3)nc(Nc3nccc4ccccc34)nc21`?
MITF inh: 5.7; GPR151 ag: 2.2; FBW7 act: -0.1; TEAD-YAP block: 13.6

Results for O=C(c1cc(Cc2ccccc2)no1)N1CCSCC1 ?
MITF inh: -8.1; GPR151 ag: 0.2; FBW7 act: -0.1; TEAD-YAP block: -0.6

How did O=C(NCc1cccnc1)/C(=C/c1ccc(-c2cccc([N+](=O)[O-])c2)o1)S(=O)(=O)c1ccccc1 do in these assays?
MITF inh: 7.4; GPR151 ag: -0.6; FBW7 act: -0.2; TEAD-YAP block: 13.7

How did O=C(c1ccco1)N1CCN(c2nccn3c(-c4ccccc4CO)cnc23)CC1 do in these assays?
MITF inh: -7.5; GPR151 ag: -2.3; FBW7 act: -0.3; TEAD-YAP block: -0.5

How did Cc1cc(NCc2cccnc2)nc(-c2ccc(C(=O)NC3CC3)cc2)n1 do in these assays?
MITF inh: -5.4; GPR151 ag: -0.3; FBW7 act: -0.1; TEAD-YAP block: -3.1

How did COc1ccc(C(=O)N2CCN(C(=O)c3cccnc3)CC2)cc1 do in these assays?
MITF inh: 5.7; GPR151 ag: -0.1; FBW7 act: -0.1; TEAD-YAP block: 7.0

Results for CCN(C(=O)c1ccccn1)c1nc2c(s1)CCc1oc(C)cc1-2 ?
MITF inh: 77.2*; GPR151 ag: -0.2; FBW7 act: -0.3; TEAD-YAP block: -16.6; MITF confirm: 36.8*; AS interf ctr: 77.3*

What do the screens show for `c1ccc(-c2nc(NCCN3CCOCC3)c3[nH]cnc3n2)cc1`?
MITF inh: 5.2; GPR151 ag: 2.5; FBW7 act: 0.0; TEAD-YAP block: 1.9

Results for CCN(C(=O)c1cc2c(=O)n3cccc(C)c3nc2n1C)c1ccccc1 ?
MITF inh: 52.6*; GPR151 ag: -0.2; FBW7 act: 1.0; TEAD-YAP block: 12.1; MITF confirm: -3.3; AS interf ctr: 7.6

What do the screens show for `COc1cc(CN2CCN(Cc3cccc(OC)c3OC)CC2)c([N+](=O)[O-])cc1OC`?
MITF inh: 51.9*; GPR151 ag: 0.3; FBW7 act: 0.0; TEAD-YAP block: -8.6; MITF confirm: 4.2; AS interf ctr: 2.9

High-throughput results (PubChem BioAssay)
